Measurements published in PubChem BioAssay (Tox21).
Records with an inconclusive call do not appear. The source holds several records for some structures; these can differ, active in one and inactive in another. A number with no mark means an inactive call. Active and inactive are the calls of the source. The call rests on the fitted dose curve; in most records, active means well fitted cell-killing curve with a large enough effect in the repeat runs; inconclusive means weak or mixed curves, or effect the other way; inactive means flat fitted curve, though single readings scatter.

test: qHTS RealTime-Glo MT Cell Viability Assay in HEK293 cells - 40 hour (AID 1224874); settings: RealTime-Glo luminescence; max response: stronger effect = lower value; further: nearly all actives have a fitted effect of over 50% in size
From the text: U.S. Tox21 Program National Center for Advancing Translational Sciences [NCATS] NIH Chemical Genomics Center [NCGC] U.S. Environmental Protection Agency [EPA] National Institutes of Environmental Health Sciences [NIEHS] National Toxicology Program [NTP] U.S. Food and Drug Administration [FDA] Tox21 Assay Overview: Measure of cell viability is critical in the cell-base assay. Analysis of cell viability is necessary for the characterization of cell responses to cytotoxic drugs and environmental stress. A RealTime-Glo MT Cell Viability Assay to monitor cell viability in real time of continues cell culture during 40 hours of compound treatment was used to screen Tox21 10K library compounds in Hek293 cells. The RealTime-Glo MT Cell Viability Assay is a nonlytic, homogeneous, bioluminescent method to measure cell viability in real time using a simple, plate-based method. The assay involves adding NanoLuc luciferase and a cell-permeant prosubstrate to cells in culture. Viable cells reduce the proprietary prosubstrate to generate a substrate for NanoLuc luciferase. This substrate diffuses from cells into the surrounding culture medium, where it is rapidly used by the NanoLuc Enzyme to produce a luminescent signal. The signal correlates with the number of viable cells, making the assay well suited for cytotoxicity studies.
Tox21 Assay Protocol Summary: The mixture of Hek293 cell suspension and reagents were dispensed at 600cells/6 ul/well in 1536-well tissue culture treated black solid bottom plates using a Multidrop dispenser. After the assay plates were incubated at a 37 C/5% CO2 incubator for 5 hours, 23 nL of compounds dissolved in DMSO, positive and negative controls was transferred to the assay plate by a pintool work station. The plates were incubated at 37 C for 40 hours. The luminescence intensity were measured at 0h, 8h, 16h, 24h, 32h and 40h time points using ViewLux plate reader during compound treatment.
On the % scale 0 is the no-effect control and ±100 the full control effect; potency means the concentration at half of the fitted maximal effect.

Compared with `CNC1CCCN(c2c(F)cc3c(=O)c(C(=O)O)cn(C4CC4)c3c2OC)C1` (stereo not given), `CCOC(=O)N1CCC(Nc2ccc(Cl)cc2N)CC1` is lower in max response: -1.56% for the first, -19% for the second.

Compared with `CCCOC(=O)c1c(Cl)c(Cl)c(Cl)c(Cl)c1C(=O)OCCC`, `CCCCOC(=O)CCCCC(=O)OCCCC` is lower in max response: 3.32% for the first, 0.321% for the second.

First: CC1CCCC(=O)C1=O (stereo not given)
Second: CC1CCCO1 (stereo not given)
The max response of the first is lower: 4.99% for the first, 5.81% for the second.

First: CC(C)(C)NCC(O)COc1cccc2c1C[C@H](O)[C@H](O)C2 (stereo not given in full)
Second: CC(C)(C)C1(CCc2ccc(Cl)cc2)CO1 (stereo not given)
The max response of the first is higher: 4.53% for the first, -16.7% for the second.

Going from `COc1ccc2nc(S(=O)Cc3ncc(C)c(OC)c3C)[nH]c2c1` (stereo not given) to `COc1cc(S(=O)(=O)Nc2ccccc2)c(OC)cc1N`, the max response falls from -10.3% to -20.8%.

Going from `CC(C)N=C=NC(C)C` to `CC(=O)OCC(C)C`, the max response falls from 3.08% to 1.5%.

Compared with `Nc1ccc(NC(=O)c2ccc(N)cc2)cc1`, `CCOC(=O)c1ccc(NC(=O)CN2CCCCC2)cc1` is lower in max response: -13% for the first, -19.4% for the second.

First: CCNc1nc(N)nc(Cl)n1
Second: COC(=O)c1sccc1S(N)(=O)=O
The max response of the first is higher: 9.34% for the first, -18.1% for the second.

Compared with `O=S(=O)(Cl)c1c(Cl)cccc1Cl`, `Cc1cccc(C)c1NC(=O)c1cc(S(N)(=O)=O)c(Cl)cc1O` is higher in max response: -11.9% for the first, 1.94% for the second.

First: CC(C)COC(=O)COc1cc(Cl)c(Cl)cc1Cl
Second: CCOC(=O)C(C)O (stereo not given)
The max response of the first is lower: -15.9% for the first, 15.3% for the second.

First: C=CC(=O)NC(C)C
Second: CC(=O)NCCO
The max response of the first is higher: 9.7% for the first, 8.1% for the second.

Compared with `Cc1c(C2(c3cc(Br)c(O)c(Br)c3C)OS(=O)(=O)c3ccccc32)cc(Br)c(O)c1Br`, `CN=C(N)NC(=O)Nc1c(C)cccc1C` is higher in max response: -21.5% for the first, 5.93% for the second.

Going from `CCCCCCOC(=O)CCCCC` to `CCCCC(CC)COS(=O)(=O)O` (stereo not given), the max response falls from 0.369% to -1.73%.

Going from `Cc1ccc2c(c1)CCCN2` to `O=[N+]([O-])c1ccc2ncccc2c1`, the max response rises from 1.39% to 2.13%.

Compared with `CC[C@H]1OC(=O)[C@H](C)[C@@H](O[C@H]2C[C@@](C)(OC)[C@@H](O)[C@H](C)O2)[C@H](C)[C@@H](O[C@@H]2O[C@H](C)C[C@H](N(C)C)[C@H]2O)[C@](C)(O)C[C@@H](C)C(=O)[C@H](C)[C@@H](O)[C@]1(C)O`, `CC(C)(O)c1coc(S(=O)(=O)NC(=O)Nc2c3c(cc4c2CCC4)CCC3)c1` is higher in max response: -19.4% for the first, 21.1% for the second.

Going from `c1ccc2sc(SSc3nc4ccccc4s3)nc2c1` to `C=C(C)c1ccccc1`, the max response falls from 15.6% to 1.05%.

First: O=C(O)CNC(=O)c1ccccc1I
Second: CCC(C)(C)C(=O)O
The max response of the first is higher: 6.48% for the first, -0.784% for the second.

Work on `CC(=O)OCCC1CCCCC1` yielded a max response of 6.39%.

In the case of `Cc1ccc2c(c1[N+](=O)[O-])C(=O)c1ccccc1C2=O`, the Potency is reported as 0.958 µM (active).
With `COc1ccc2nc(S(=O)Cc3ncc(C)c(OC)c3C)[nH]c2c1` (stereo not given) the Potency was 19.3 µM (active).
In the case of `CN1C(CSCC(F)(F)F)Nc2cc(Cl)c(S(N)(=O)=O)cc2S1(=O)=O` (stereo not given), the Potency is reported as 21.3 µM (active).
For `CN(C)CC/C=C1\c2ccccc2Sc2ccc(Cl)cc21`, the Potency was 23.9 µM (active).
For `CC(C)c1ccc(C#N)cc1`, the Potency was 15.5 µM (active).
